From PubChem BioAssay
This excerpt belongs to a sample that is enriched for hits.
RmlCD inh 1536 – M. tuberculosis RmlC/RmlD inhibition; RmlC+RmlD coupled enzyme assay, percent inhibition; primary screen in compound mixtures; inhibition, % at 3.6 µM; 0.03% of 160,000 active; in the data active means inhibition mostly above about 34%, no sharp cut-off
Target sequence (P9WH09 whole entry, looked up): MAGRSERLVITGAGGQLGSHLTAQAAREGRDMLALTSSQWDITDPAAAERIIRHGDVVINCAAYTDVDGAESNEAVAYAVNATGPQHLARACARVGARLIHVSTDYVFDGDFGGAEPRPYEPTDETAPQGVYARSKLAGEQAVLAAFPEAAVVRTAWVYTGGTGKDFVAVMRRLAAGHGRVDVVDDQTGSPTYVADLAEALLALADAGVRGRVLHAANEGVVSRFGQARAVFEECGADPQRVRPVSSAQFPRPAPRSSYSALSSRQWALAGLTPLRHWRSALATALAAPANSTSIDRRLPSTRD
Target sequence (P9WH11 whole entry, looked up): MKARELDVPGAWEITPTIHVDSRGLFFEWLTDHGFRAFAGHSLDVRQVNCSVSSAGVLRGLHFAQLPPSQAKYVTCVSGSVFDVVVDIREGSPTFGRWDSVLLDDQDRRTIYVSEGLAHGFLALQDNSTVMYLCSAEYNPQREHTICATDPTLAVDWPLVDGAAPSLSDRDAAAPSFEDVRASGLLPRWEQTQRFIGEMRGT
YopH inh – inhibitors of Yersinia enterocolitica YopH tyrosine phosphatase; fluorescence Ex485/Em525; inhibition, % (no concentration beside the values); 0.16% of 140,000 active; AID 898; in the data active means inhibition above about 50%
Large screens that a line does not name were inactive.

O=S(=O)(CCN1C=CC(C(F)(F)F)=NCC1)c1ccc(Cl)cc1Cl	none (no result: YopH inh)
Nc1nc(NCCCN2CCOCC2)nc(NCc2ccccc2)c1[N+](=O)[O-]	none (no result: YopH inh)
Cc1ccc(/C=N/NC(=O)c2cccnc2)s1	none (no result: YopH inh)
N=c1sccn1CC(=O)Nc1cccc(S(=O)(=O)N2CCCCCC2)c1	none (no result: YopH inh)
Cc1ccc(C(=O)c2c(C)oc3c2C(=O)C(=O)c2ccccc2-3)cc1	YopH inh 69 (no result: RmlCD inh 1536)
Cc1ccc(C(C[N+](=O)[O-])c2c(C)[nH]n(-c3ccccc3)c2=O)cc1 (stereo not drawn)	YopH inh 82.8
COc1ccc(-c2cc3nc4n(c(=O)c3s2)CCC4)cc1	RmlCD inh 1536 76.6
CC(=O)NC1=C(N(C)C2CCS(=O)(=O)C2)C(=O)c2ccccc2C1=O (stereo not drawn)	RmlCD inh 1536 inconclusive, YopH inh 74.0
CCOC(=O)c1sc(Nc2nc3c(OC)cccc3s2)nc1C	RmlCD inh 1536 73.8
COc1ccc(-c2nc(C#N)c(NCCCN3CCOCC3)o2)cc1	none
COc1ccc(-c2ccnc3c(C#N)cnn23)cc1	RmlCD inh 1536 44.3 (no result: YopH inh)
CCOc1ccccc1C1C(C#N)=C(N)Nc2onc(-c3ccccc3)c21 (stereo not drawn)	YopH inh 65.2 (no result: RmlCD inh 1536)
COc1cc(NCc2ccccc2O)c2ncccc2c1	none (no result: YopH inh)
Cc1cc(C)nc(SCC(=O)Oc2ccc3oc(=O)cc(C)c3c2)n1	YopH inh 51
COc1ccccc1-c1c(C)oc2c(CN3CCN(CCO)CC3)c(O)ccc2c1=O	RmlCD inh 1536 56.3
CCn1cc(Br)c(C(=O)NC(=S)Nc2ccc(C(=O)OC)cc2)n1	none
Cc1oc2c(c1C(=O)c1ccc(Cl)cc1)C(=O)C(=O)c1ccccc1-2	none
NC(=O)c1cc[n+](CC2=C(C(=O)O)N3C(=O)[C@@H](NC(=O)C(c4ccccc4)S(=O)(=O)[O-])[C@H]3SC2)cc1 (stereo partly drawn)	none (no result: RmlCD inh 1536)
COc1ccc(NC(=O)/C(=C/c2cccnc2)NC(=O)c2cccs2)cc1	YopH inh 53 (no result: RmlCD inh 1536)
Cc1nn2c(-c3ccncc3)ccnc2c1Br	none (no result: YopH inh)
N#Cc1cnn2c(-c3ccccc3)ccnc12	none
O=C1C=CC(=O)C(C2=C3C(=O)N(CCc4ccccc4)CC(=O)N3CCC2)=C1	YopH inh 67 (no result: RmlCD inh 1536)
O=C(CN1C(=O)C2CC=CCC2C1=O)Nc1nnc(SCc2c(Cl)cccc2Cl)s1 (stereo not drawn)	none (no result: RmlCD inh 1536)
Cc1[nH]n(-c2ccccc2)c(=O)c1Sc1ccc(Cl)cc1	none
CC(C)Oc1ccc(C(CC(=O)O)NC(=O)C(Sc2ccccc2)c2ccccc2)cc1 (stereo not drawn)	none (no result: YopH inh)
O=C(NCCSCc1ccccc1)c1ccc(F)cc1	none
N[C@@H](C(=O)N[C@@H]1C(=O)N2C(C(=O)O)=C(Cl)CS[C@H]12)c1ccccc1	YopH inh 97 (no result: RmlCD inh 1536)
COc1ccc(NC(=O)Oc2cc(C)ccc2C(C)C)cc1	none (no result: YopH inh)
Cc1ccc(C)n1-c1ccc(C(=O)NN)s1	none (no result: YopH inh)
CCO/C=C1/C(=O)N(Cc2ccccc2)C(=O)c2ccccc21	YopH inh 101.4
CCN=C1SC(CC(=O)NCc2ccccc2)C(=O)N1CC (stereo not drawn)	none (no result: YopH inh)
CC[n+]1ccc2cc(OC)c(OC)cc2c1Cc1ccc(OC)c(OC)c1	none (no result: YopH inh)
Cn1c(SCC(=O)n2c3c(c4ccccc42)CCCC3)nnc1-c1ccccc1	none (no result: RmlCD inh 1536)
COc1ccc(-n2c(NC(=O)c3ccco3)c(C#N)c3nc4ccccc4nc32)cc1	YopH inh 90.3
COc1ccc(-c2cc3nc4n(c(=O)c3s2)CCCCC4)cc1	none (no result: YopH inh)
CCC(Oc1ccccc1)C(=O)O/N=C(\N)c1ccc(OC)c(OC)c1 (stereo not drawn)	none (no result: RmlCD inh 1536)
CCOC(=O)CNC(=O)Cn1c(C)cc2ccccc2c1=O	none
Cc1ccc(-c2nnc(SCC(=O)n3c4c(c5ccccc53)CCCC4)o2)cc1	none
COc1ccccc1-c1c(C)oc2c(CN3CCN(C)CC3)c(O)ccc2c1=O	none (no result: RmlCD inh 1536)
N#Cc1nc(-c2cccs2)oc1NCCCN1CCOCC1	YopH inh 51.2
CCCC(=O)Nc1cc(OC)c(OC)cc1C(=O)O	none
CC1=CC(=C(C#N)c2nc3ccccc3s2)C=C(C)N1c1ccc(F)cc1	YopH inh 65.2
CC(C)(C)OC(=O)N1CCN(C(=O)c2cccnc2Cl)CC1	none (no result: YopH inh)
O=C(Nc1ccc2c(c1)OCO2)C1CCN(C(=O)c2ccc(Br)cc2)CC1	none (no result: YopH inh)
c1ccc(-c2csc3ncnc(NCCCN4CCOCC4)c23)cc1	YopH inh 51 (no result: RmlCD inh 1536)
CC(=O)c1nc(N2C(=O)CC(Cc3ccccc3)C2=O)sc1C (stereo not drawn)	none
CC(=O)Nc1sc(/C(C#N)=C/c2ccc(Cl)c(Cl)c2)nc1-c1ccc(C)cc1	RmlCD inh 1536 75.4
CC[C@@H](CO)NC(=O)[C@@H]1C=C2c3cccc4c3c(cn4C)C[C@H]2N(C)C1	YopH inh 64 (no result: RmlCD inh 1536)
O=C1C(=O)c2ccccc2-c2ccccc21	YopH inh 100.4
COc1ccc2cc(-c3cc(C(=O)OCC(=O)NC4CCS(=O)(=O)C4)c4ccccc4n3)ccc2c1 (stereo not drawn)	YopH inh 97.0
Cc1cc(C)nc(NCCC(=O)O)n1	none (no result: YopH inh)
CCO/C=C1/C(=O)N(CC)c2ccccc21	none (no result: RmlCD inh 1536)
CCC(CO)NC(=O)C1C=C2c3cccc4[nH]cc(c34)CC2N(C)C1 (stereo not drawn)	none (no result: YopH inh)
